A short description of this experiment: NCI Yeast Anticancer Drug Screen. Data for the sgs1 strain (AID 173).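 Note: 0% = growth of vehicle-only control cultures.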 Particulars: S. cerevisiae sgs1 mutant, hits give high values. The method, then: Growth inhibition of yeast strains with defined genetic alterations is measured as a screen for potential anti-cancer activity. Selected strains with alterations in DNA damage repair or cell cycle control were exposed to compounds and growth inhibition was measured relative to vehicle treated controls. The strain used in this assay is sgs1

About 79,000 compounds went through this panel and 15% of them were active in at least one assay; those are over-represented in the sample as a whole. Active and inactive are the calls of the source. Cut-off read from the data, not from the text of the source: active = growth inhibition above about 70%; inactive = the rest.

On to `COC(=O)c1cccc(C)c1C(=O)c1c(C)cc(C)cc1C`, for which the growth inhibition by setting is: (at 1.2 µM) 1% (inactive); (at 3.7 µM) 3% (inactive); (at 11.0 µM) 7% (inactive); (at 33.0 µM) 25% (inactive); (at 100.0 µM) 65% (inactive).

On to `CC1=CCCC2C1(C)CCC(C)C2(C)Cc1cc(O)ccc1O` (stereo not given), for which the growth inhibition (at 1.2 µM) was 4% (inactive); the growth inhibition (at 3.7 µM) is 31% (inactive); the growth inhibition (at 11.0 µM) was 79% (active); the growth inhibition (at 33.0 µM) is 99% (active); the growth inhibition (at 100.0 µM) was 95% (active).

With `Cc1cc(O)c2c(c1O)C(=O)C13C(=C2O)C(=O)C2C(O)C1C1C(O)C3C(=O)C3=C(O)c4c(O)cc(C)c(O)c4C(=O)C321` (stereo not given), the growth inhibition reads like this: (at 1.2 µM) 29% (inactive); (at 3.7 µM) 31% (inactive); (at 11.0 µM) 54% (inactive); (at 33.0 µM) 80% (active); (at 100.0 µM) 80% (active).

Take `O=C1OC2C(O)COC2(OCc2c[nH]c3ccccc23)C1O` (stereo not given) (tested in a mixture with another compound): the growth inhibition is, setting by setting: (at 1.2 µM) -1% (inactive); (at 3.7 µM) 0% (inactive); (at 11.0 µM) 3% (inactive); (at 33.0 µM) 43% (inactive); (at 100.0 µM) 92% (active).

In the case of `O=Nn1c2ccccc2c2ccccc21`, the growth inhibition is -3% (inactive) (at 1.2 µM); 5% (inactive) (at 3.7 µM); 10% (inactive) (at 11.0 µM); 7% (inactive) (at 33.0 µM); 66% (inactive) (at 100.0 µM).

In the case of `Cc1cccc(/C=N/NC(=S)N(C)CCc2ccccn2)n1`, the growth inhibition runs as follows: (at 1.2 µM) 97% (active); (at 3.7 µM) 98% (active); (at 11.0 µM) 99% (active); (at 33.0 µM) 99% (active); (at 100.0 µM) 98% (active).

As for `CCCc1[nH]nc(C(N)=O)c1N=NN(C)C`, the growth inhibition is 0% (inactive) (at 1.2 µM); -3% (inactive) (at 3.7 µM); 24% (inactive) (at 11.0 µM); 56% (inactive) (at 33.0 µM); 85% (active) (at 100.0 µM).

`N#Cc1sc2c(c1OC(=O)c1ccco1)c(=O)n(-c1ccccc1)c(=S)n2-c1ccccc1`: the growth inhibition is, setting by setting: (at 1.2 µM) 0% (inactive); (at 3.7 µM) 1% (inactive); (at 11.0 µM) 0% (inactive); (at 33.0 µM) 1% (inactive); (at 100.0 µM) 0% (inactive).
